The sample as a whole holds a higher share of hits than the screen did.
NS1 inh: qHTS Assay for Inhibitors of Influenza NS1 Protein Function; Potency, µM (highest dose often 46.1 µM), without a hit: at the top dose activity, positive = more growth; hit rate 0.4% among 270,000; AID 2326, 2010; calls by dose curve; also: potency is read from the fitted curve at half-maximal effect; actives are rising curves; nearly all actives have a fitted effect of over 50% in size
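In this qHTS, NS1 from influenza A is expressed in budding yeast, where it slows growth. Cells are switched from glucose to 2% galactose medium (pH 6.0, -URA), treated with compound, and growth recovery is read at OD600.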
LmPK inhibitor: qHTS Assay for Inhibitors of Leishmania Mexicana Pyruvate Kinase (LmPK); hit rate 0.37% among 290,000; purified LmPK, Kinase-Glo ATP luminescence, 1 h; Potency, µM (series often up to 57.5 µM), for the others: at the top dose activity change, negative = inhibition, hits mostly inhibitors; Q27686; also: potency is read from the fitted curve at half-maximal effect; % is scaled to controls: 0 for no effect and ±100 for the full control effect
Target sequence (Q27686 whole entry, looked up): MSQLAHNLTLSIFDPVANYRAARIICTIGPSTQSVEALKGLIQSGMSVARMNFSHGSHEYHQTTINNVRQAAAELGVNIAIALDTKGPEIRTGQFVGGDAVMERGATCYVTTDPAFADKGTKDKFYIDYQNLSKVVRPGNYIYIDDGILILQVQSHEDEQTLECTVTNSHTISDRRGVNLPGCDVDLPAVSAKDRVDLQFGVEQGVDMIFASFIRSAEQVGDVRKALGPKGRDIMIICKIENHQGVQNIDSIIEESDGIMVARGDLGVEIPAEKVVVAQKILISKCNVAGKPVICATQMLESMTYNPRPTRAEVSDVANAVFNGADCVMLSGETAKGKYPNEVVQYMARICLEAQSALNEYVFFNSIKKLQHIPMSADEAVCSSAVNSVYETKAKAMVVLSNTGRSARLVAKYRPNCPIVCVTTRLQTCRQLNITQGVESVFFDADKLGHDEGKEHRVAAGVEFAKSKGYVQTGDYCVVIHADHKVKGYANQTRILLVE
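qHTS format; LmPK 0.1 nM; substrates PEP 0.5 mM and ADP 0.1 mM. One-hour room-temperature incubation, then coupled luciferase luminescence; 0.5 nM enzyme wells mark activation.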
TbPYK inhibitor: qHTS of Trypanosoma Brucei Inhibitors | pyruvate kinase (Trypanosoma brucei), Q57TT1 | TbPYK enzyme, Kinase-Glo Plus ATP luminescence, 45 min | Potency, µM (top dose mostly 76.8 µM), inactives show at the top dose activity, negative = inhibition, actives largely listed as inhibitors | hit rate 0.12% among 410,000; also: potency is read from the fitted curve at half-maximal effect; % is scaled to controls: 0 for no effect and ±100 for the full control effect; nearly all actives have a fitted effect of over 50% in size
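Activity of T. brucei pyruvate kinase was followed by Kinase-Glo Plus luminescence after the enzyme reacted 45 min at room temperature with 130 uM ADP (final) and substrate. Test compounds were added before ADP at multiple concentrations.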
SARS PLpro yeast: qHTS of Yeast-based Assay for SARS-CoV PLP; hit rate 0.19% among 330,000; Potency, µM (doses to about 32.9 µM), without a hit: at the highest dose activity, positive = growth rescue, hits mostly activators; S. cerevisiae expressing SARS-CoV PLpro, growth rescue; calls by dose curve; also: potency is read from the fitted curve at half-maximal effect; 0% is about no effect; nearly all actives have a fitted effect of over 55% in size
CHX counter: Cycloheximide Counterscreen for Small Molecule Inhibitors of Shiga Toxin. cell reporter, cycloheximide protein synthesis inhibition counterscreen. max response, %. hit rate 12% among 300,000. AID 2314, 2010; in the data active = max response mostly above about 13%, no sharp cut-off; inactive = mostly below about 14%; also: read at 38.3 µM for the half of the compounds with a filed dose; 0% is about no effect
Shiga toxin inh: A qHTS for Small Molecule Inhibitors of Shiga Toxin; Vero cells, Shiga toxin protein synthesis inhibition reporter; inhibition, % at 38.7 µM; hit rate 9.2% among 290,000; AID 2315, 2010; in the data active = inhibition mostly above about 28%, no sharp cut-off; inactive = mostly below about 43%; also: 0% is about no effect
Active calls of the source: *; ? = inconclusive; nt = no result given; [ ] = another dose, or the depositor's remark. Unless noted, calls follow the shape of the dose curve; as a rule, active = well fitted curve in the direction sought with a large enough effect; inconclusive = small, poorly fitted or top-dose-only effect, or another doubt; inactive = no such curve, though single readings can be large; an effect the other way counts as inactive or inconclusive.

SMILES	NS1 inh	LmPK inhibitor	TbPYK inhibitor	SARS PLpro yeast	CHX counter	Shiga toxin inh
O=C(N/N=C/c1ccco1)c1cc2ccccc2o1	-47%	1%	1%	-17%	42*	59*
COCc1c(C(=O)NC2CCCCC2)sc2cccc(F)c12	nt	nt	2%	-6%	nt	nt
COc1ccc(S(=O)(=O)NCC(c2ccc(F)cc2)N2CCOCC2)cc1Br (configuration not stated)	nt	nt	-5%	-1%	nt	nt
C=CCCC(=O)N1CCCC(Cc2cccc(Cl)c2)(C(=O)OCC)C1 (configuration not stated)	-25%	4%	-2%	3%	9	-35
COc1ccc2cc(C(C)C(=O)N3CCC(C)CC3)ccc2c1 (configuration not stated)	-107%	1%	-6%	-53%	-2	34
Cc1ccc(C(=O)Nc2ccc(N3CCOCC3)nc2)cc1	-13%	0%	-3%	4%	20*	75*
CC(Sc1nnnn1C)C(=O)Nc1ccc(Oc2ccccc2)cc1 (configuration not stated)	-28%	-3%	-5%	-13%	6	20
CN(C)Cc1ccccc1CNC(=O)c1ccc(Cl)c(S(=O)(=O)NC2CC2)c1	nt	nt	4%	nt	nt	nt
CCC(C)(C)NC(=O)C(c1ccc(OC)cc1)N(C(=O)CCC(=O)Nc1cc(C)on1)c1ccc(F)cc1 (configuration not stated)	11%	-3%	-1%	-4%	-4	-19
COc1cc(/C=C2\C(=O)NC(=O)N(c3ccc(C)cc3)C2=O)cc(OC)c1O	nt	-3%	?	3%	-5	-5
O=C(c1ccco1)c1cn(Cc2ccccc2)c2ccccc12	-114%	1%	4%	-24%	38*	77*
CC(=O)c1cc(C#N)c(SCC(=O)OC(C)C)nc1C	-4%	1%	1%	3%	18*	26*
O=C(c1ccco1)n1nc(-c2ccccc2)nc1NCc1ccco1	-9%	4%	-5%	1%	7	14
Cc1ccc(NC(=S)NC(=O)C2CC2)c(C)c1	1%	-12%	-2%	1%	34*	64*
O=C(NC(=O)c1ccc(Cl)cc1)Nc1ccc(-c2cnco2)cc1	2%	1%	nt	-1%	-1	-9
Cc1ccccc1OCC(=O)NC1CCCCCCC1	-25%	6%	0%	0%	12	59*
S=C1NC[C@H](Cc2ccccc2)N1CCCCC1CCCCC1	4%	0%	-8%	-2%	11*	42*
c1ccc(C2CCCN(Cc3nc(CC4CC4)no3)CC2)cc1 (configuration not stated)	-1%	0%	2%	-1%	16*	53*
Cn1c(-c2ccc(Cl)cc2)cnc1N	-3%	-9%	nt	-5%	10	20
O=C(CSc1ncccn1)N1CCCc2ccccc21	nt	1%	0%	2%	11*	28
O=C(OCC(=O)N1CCN(c2ccccc2)CC1)c1cc(F)c(F)cc1Cl	nt	nt	-3%	nt	nt	nt
N=c1c2ccccc2nnn1-c1ccc(C(F)(F)F)cc1	nt	1%	-1%	-2%	40*	76*
Cc1ccc(C(=O)Nc2cccc(C(=O)N/N=C/c3ccc(O)cc3)c2)cc1	-2%	0%	1%	3%	28*	34
Cc1cc(NC(=O)CCC(=O)N(c2ccccc2)C(C(=O)NC2CCCC2)c2ccccc2F)no1 (configuration not stated)	9%	2%	2%	1%	-8	-6
CC1CCN(CCCn2c(=S)[nH]c3c(sc4ccccc43)c2=O)CC1	nt	-2%	?	0%	22*	105*
SMILES	NS1 inh	LmPK inhibitor	TbPYK inhibitor	SARS PLpro yeast	CHX counter	Shiga toxin inh
CCCc1cc(=O)oc2cc(OCc3ccc(C(=O)O)cc3)ccc12	-57%	6%	-4%	2%	47*	130*
CC(=Nc1cccc(C)c1)c1sc2ccccc2c1O	0%	-6%	-2%	-22%	45*	109*
CCc1ccc(NC(=O)CC2C(=O)N(c3cccc(C)c3)C(=O)N2Cc2ccco2)cc1 (configuration not stated)	nt	nt	3%	nt	nt	nt
O=C(NCCc1ccccc1)c1ccc(Br)o1	-15%	5%	-4%	-8%	46*	83*
COc1ccc(CCC(=O)N2c3ccccc3CC2C)cc1 (configuration not stated)	-25%	5%	0%	-9%	35*	88*
C=CCC[C@@H](Cc1ccc(F)cc1)C(=O)OC[C@@H](Cc1c[nH]c2ccccc12)NC(=O)[C@@H](CC=C)CC(=O)N[C@H](CO)Cc1ccccc1	nt	nt	-1%	3%	nt	nt
COc1ccccc1CN1CN(S(=O)(=O)c2ccccc2)c2nc3ccccc3nc21	12%	7%	2%	4%	31*	110*
CSc1ncccc1C(=O)Nc1nc2ccc(S(C)(=O)=O)cc2s1	nt	-3%	1%	-2%	15	35
CNS(=O)(=O)c1cccc(C(=O)OCC(=O)NCc2ccccc2)c1	8%	3%	5%	4%	0	-18
Cc1ccc(NC(=S)c2ccncc2)c(C)c1	-10%	7%	-2%	-25%	10	-3
O=C(NNc1c2ccccc2nc2ccccc12)c1ccc(O)cc1O	6%	-4%	0%	-1%	14	17
CC(=O)Nc1cccc(OCC(=O)NCCC2=CCCCC2)c1	5%	-1%	6%	-4%	23*	29*
CCOC(=O)C1CCN(C(=O)c2cnn(-c3ccc(F)cc3)c2-n2cccc2)CC1	nt	nt	-10%	nt	nt	nt
Cc1cc(OCC(=O)N(C)C2CCCCC2)cc(C)c1Cl	nt	-6%	-1%	-3%	42*	91*
CC(=O)c1cccc(NC(=S)NC(=O)c2cccc(C)c2)c1	6%	-1%	-7%	-11%	40*	83*
O=C(O)c1ccccc1C=NNc1ccc([N+](=O)[O-])cn1	nt	nt	-3%	nt	nt	nt
Cc1ccc(NC(=O)Nc2nnc(N3CCCC3)s2)cc1C	nt	nt	3%	nt	nt	nt
